# Where “and” joins values, the source holds several entries; their conditions need not be identical. Equal entries are not always repeated. This is part of a sample that, as a whole, favours compounds with a hit. Of some 83,000 tested, about 20% had one in any assay.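 96-well plates, one dose, 48 hours. Percent growth reported; active if below 10.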 Unmarked numbers belong to inactive results. Calls of active or inactive are those of the source.
# Test system: MDA-MB-468 breast
# Assay: NCI-60 one-dose screen, 48 h (100 = growth as untreated, 0 = no growth, -100 = all killed)
# Details: 10 µM unless noted
row,SMILES,growth
1,O=[N+]([O-])c1ccc(Cl)c(-c2cc(CCCCO)on2)c1,98.3%
2,O=C(O)c1ccccc1Oc1cc(-c2ccco2)nc(OCCN2CCOCC2)n1,105%
3,CC(=O)c1cc(C(=O)N2c3ccccc3Sc3ccccc32)n2c1ccc1ccccc12,50.6%
4,Oc1c(Cl)cc(Cl)c(Cl)c1Cc1c(O)c(Cl)cc(Cl)c1Cl,4.35% (active)
5,N[C@@H]1CCC[C@H]1NCCCCN1C(=O)c2cccc3cc([N+](=O)[O-])cc(c23)C1=O,31.9%
6,CN(C)CCCOc1ccc(OCCCN(C)C)c2c1C(=O)c1ccccc1C2=O,-33.7% (active)
7,CCN1C(=O)N(CC)C2C1NN=c1s/c(=C\c3ccccn3)c(=O)n12 (centres undefined),-26.9% (active)
8,CCn1c(=S)sc2c(Nc3ccc(F)cc3)nc(-c3cccnc3)nc21,79.8%
9,Cc1cc(O)c(C2=NN(c3ccc(S(N)(=O)=O)cc3)C(c3ccc(Cl)cc3)C2)c(C)c1Cl (centres undefined),43.7%
10,C#CCOc1ccc(/C=N/Nc2nc(-c3ccc(OC)cc3)cs2)cc1,45.3%
11,CCNC(=O)N1CCc2cc(OC)c(OCCc3ccc(OC)cc3)cc2C1c1ccc(Cl)cc1C (centres undefined),-1.44% (active)
12,CN1CCN(c2ccc3nc(-c4[nH]ncc4Nc4ncnc5c4OCCCN5)[nH]c3c2)CC1,-76.3% (active)
13,COc1cc(/C=C/c2cc(/C=C/c3ccc(O)c(OC)c3)[nH]c(=O)n2)ccc1O,6.34% (active)
14,COc1cccc(-c2nn(-c3ccccc3)cc2-c2ccnc(N3CCN(C(=O)c4ccccc4)CC3)c2)c1,82.3%
15,CCCCCC/C=C1\CCC(CN2CCCC2)C1=O (centres undefined),73.2%
16,C#CCO[C@H]1CC[C@H](OCC#C)[C@@H]2[C@H]1[C@H]1C[C@@H]3[C@@]4(C)CCC[C@@](C)(C(=O)OC)[C@@H]4CC[C@@]23C=C1C(C)C,91.3%
17,Cc1cc(C(=O)c2ccccc2)c(C)c2c1[nH]c1ccc(Cl)cc12,-7.26% (active)
18,COc1cc(-c2nc(SCCC(C)C)nc(Nc3ccc(F)cc3)c2C#N)cc(OC)c1OC,96.8%
19,Nc1ccc(-c2cc3c(Nc4ccc(Oc5cccc(C(F)(F)F)c5)c(Cl)c4)ncnc3s2)cc1,-9.82% (active)
20,CC1CCCCC[N+]12CCCC2 (centres undefined),99.4%
21,Cc1ccc(NS(=O)(=O)c2ccc(C)cc2)cc1,94.4% and 87.3%
22,CCOC(=O)C1=CSC2=NC3=C(CCC/C3=C\c3ccc(Cl)cc3)C(c3ccc(Cl)cc3)N12 (centres undefined),84.9%
23,CC1=CC(c2ccco2)=C2C(N)=NNC2N1 (centres undefined),104%
24,CC(=O)N(C)C1CCc2c(sc(NC(=O)c3ccc(C(C)(C)C)cc3)c2C(N)=O)C1 (centres undefined),86.6%

# Reference: PubChem BioAssay (NCI)
